Compound activity deposited in PubChem BioAssay by several laboratories.
YopH inh: inhibitors of Yersinia enterocolitica YopH tyrosine phosphatase; fluorescence Ex485/Em525; inhibition, % (test concentration not listed); 140,000 compounds, 0.16% hits; AID 898; in the data active = inhibition above about 50%
RmlC RmlD mix: mixture blocks RmlC and RmlD coupled enzyme activity. 110,000 compounds, 0.39% hits. RmlC/RmlD coupled enzyme inhibition, 384-well mixture HTS. inhibition, % at 5.5 µM; in the data active = inhibition above about 30%, passing the limit was not always enough; inconclusive = no clear call, values can overlap the other calls
RmlCD artifact: counter-screen for RmlC/RmlD inhibitors: fluorescence artifact | shares compounds with RmlC RmlD mix | RmlC/RmlD assay fluorescence artifact counter-screen | calls only | 360 compounds, 96% hits | AID 1696; call rule not given here;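 also: compound alone with no enzyme and no substrates present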
Active calls of the source: *; ? = inconclusive; / = no result shown; + = active, no number. Most compounds without a hit are left out; they make up all but 0.41% or so of the library.

SMILES	YopH inh	RmlC RmlD mix	RmlCD artifact
COc1cccc(/C=N/NC(=O)c2cc3c(OC)cccc3[nH]2)c1O	-43.4	/	+
O=C(NCc1ccccn1)C1C2C=CC(C2)C1C(=O)Nc1ccc(F)cc1 (stereo not drawn)	7.4	-9.3	/
Cc1cccc(-n2c(=O)c(C#N)cc3c(=O)n4ccccc4nc32)c1	-13.5	83.2*	+
COc1ccc(-c2cn3cccnc3n2)cc1NC(=O)c1cccs1	-30.7	/	/
Cc1ccc[n+](C(C)C(=O)Nc2ccc(C)c([N+](=O)[O-])c2)c1 (stereo not drawn)	-29.9	2.5	/
CCOC(=O)CC(=O)CSc1nc2c(c(C)c1C#N)CCC2	-24.8	/	/
CCN(CC(=O)N1CCCCCC1)S(=O)(=O)c1ccc(Cl)cc1	12.6	-0.9	/
Cc1ccc(-c2nc3ncccc3o2)cc1NC(=O)COc1ccccc1	-29.2	-12.1	/
Nc1ccccc1C#Cc1cnccn1	/	5.9	/
N#Cc1cc2c(nc1SCC(=O)Nc1nccs1)CCCCC2	-4.8	33.6	/
CCOC(=O)c1nnn(-c2nonc2N)c1CN(CC)c1ccccc1	-15.7	-0.7	/
CCC(=O)Oc1c(C(=O)CC)cc2c(C)cc(=O)oc2c1C	-24.6	/	/
CC(C)CSc1nc2c(=O)[nH][nH]c(=O)c2n1Cc1ccccc1	-18.5	-12.8	/
COc1cc(OC)nc(NC(=S)NC(=O)c2ccccc2)n1	-29.9	/	/
COC(=O)c1nn(-c2ccccc2)c(Sc2ccc(Cl)cc2)c1/C=N/O	-20.5	/	/
Cc1ccc(F)c([C@H]2C3C=CCC(c4ccccc4)C3C(=O)N2Cc2ccccc2)c1 (stereo partly drawn)	/	-8.0	/
CCOC(=O)c1cc(C(=O)OCC)c2ccccn2c1=O	1.0	70.7*	+
COc1ccc(-c2oc3ncn4nc(COc5ccccc5)nc4c3c2-c2ccc(OC)cc2)cc1	-34.2	117.4*	+
CCOc1ccc(OCCCCN2CCCC2)cc1	2.2	-1.1	/
COc1ccc(OC)c(NC(=O)Cn2c(=O)n(CC(=O)NCc3ccco3)c(=O)c3ccccc32)c1	-14.1	1.1	/
CC(=O)Oc1ccc2ccc(=O)oc2c1	/	+	+
CC(=O)c1ccc(-c2nc3ccccc3n2C)o1	-19.5	150.8*	+
C=CCOc1ccc(/C=N/O)cc1Cl	-16.6	/	/
CC(C)OC(=O)CC(=O)CSc1nc2c(cc1C#N)CCCCCC2	10.1	+	+
CC(=O)Oc1ccc2c(C)cc(=O)oc2c1	-11.0	+	+
SMILES	YopH inh	RmlC RmlD mix	RmlCD artifact
COc1ccc(C#Cc2c(-c3ccc(OC)cc3)oc3ccc(-c4ccc(OC)cc4)cc23)cc1	/	+	+
Cc1c(CC=C(Cl)Cl)c(=O)[nH]c2c(C)cccc12	-15.7	/	/
CC[C@@]1(O)C(=O)OCc2c1cc1n(c2=O)Cc2cc3c(CN(C)C)c(O)ccc3nc2-1	/	38.0*	+
CCCc1cc(=O)oc2cc(C)c(CN3CCCC3)c(O)c12	-52.5	/	/
O=C(CCCn1c(=O)[nH]c2ccccc2c1=O)N1CCN(c2ccccn2)CC1	-8.2	/	/
CCOC(=O)CC(=O)CSc1nc2c(cc1C#N)CCCCCC2	/	63.5*	+
CC(C(=O)N1CCc2ccccc21)N1CCc2ccccc2C1 (stereo not drawn)	-2.5	-12.9	/
CN(C)CCCNS(=O)(=O)c1cc(Cl)ccc1Cl	-3.3	1.8	/
Cc1scc(C(=O)NNC(=S)NC(C)c2ccccc2)c1C (stereo not drawn)	-9.6	/	/
CCc1cc2c(=O)c(Oc3ccccc3F)c(C)oc2c(CN(C)C)c1O	5.1	72.5*	+
COc1cccc(/C=N/NC(=O)c2cc3c(OC)cccc3[nH]2)c1OC	-10.7	/	/
CC[C@@]1(O)C(=O)OCc2c1cc1n(c2=O)Cc2cc3c(N)cccc3nc2-1	/	13.2	/
CCn1c(/C=N/n2cnnc2)nc2ccccc21	-40.8	73.2*	+
Cc1nnc(C)n1/N=C/c1ccc(-c2ccccc2)cc1	-21.6	-10.2	/
COc1ccc(NC(=O)c2oc3ccccc3c2NC(=O)COc2ccccc2OC)c(OC)c1	11.8	103.8*	+
COc1ccc(C(=O)C2CN(c3ccccc3)CC2c2ccc(Cl)cc2)cc1 (stereo not drawn)	0.6	5.3	/
